Hits are enriched below; roughly 17% of the tested compounds scored in any of these assays.
TDP1 inh – TDP1 (human) enzyme inhibition; recombinant TDP1, AlphaScreen DNA substrate cleavage; Q9NUW8; Potency, µM (titrated, usually from 130 µM), usual class: inhibitors; 350,000 compounds, 0.28% hits; also: nearly all actives have a fitted effect of over 40% in size
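Enzyme-compound mixtures sat 15 min at room temperature, followed by a 5 min reaction with 15 nM final substrate and 10 min with AlphaScreen beads. Recombinant human Tdp1 was used at 1 nM final.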
ClpP mod – qHTS Assay for Activators of ClpP | ATP-dependent Clp protease proteolytic subunit (Bacillus subtilis (strain 168)), P80244 | purified B. subtilis ClpP, FRET peptide cleavage, 20 min | Potency, µM (series often up to 57.5 µM) | 340,000 compounds, 1.9% hits; active = well fitted falling curve with a large enough effect; inconclusive = small, poorly fitted or top-dose-only effect; inactive = no such curve, though single readings can be large or run the other way; also: the source files actives as falling curves though it sought activators and does not explain the sign; nearly all actives have a fitted effect of over 65% in size
Target sequence (P80244 whole entry, looked up): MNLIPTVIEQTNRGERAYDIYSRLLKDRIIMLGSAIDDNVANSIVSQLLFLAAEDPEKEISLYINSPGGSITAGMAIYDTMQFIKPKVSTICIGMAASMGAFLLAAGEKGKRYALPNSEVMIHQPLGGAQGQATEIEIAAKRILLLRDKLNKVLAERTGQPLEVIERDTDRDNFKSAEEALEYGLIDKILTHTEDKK
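ClpP 10 microg/mL final, pH 8 Tris/KCl buffer with BSA, glycerol, Tween-20; compound pinned in; FRET-FV substrate; RT 20 min; Ex320/Em430; ΔFRET vs ADEP 5.8 microM, DMSO, no enzyme.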
DT40 TDP1 CPT – growth inhibition of DT40 Tdp1-/-;hTDP1 cells with camptothecin (screen for TDP1 inhibitors); AID 686979; chicken DT40 Tdp1-/-;hTDP1 cells + 20 nM CPT, ATP luminescence, 48 h; Potency, µM (titrated, usually from 46.2 µM), most hits filed as inhibitors; 420,000 compounds, 12% hits; also: nearly all actives have a fitted effect of over 55% in size
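Chicken DT40 Tdp1-/- cells complemented with human TDP1, 400 cells/well, exposed to compounds plus 20 nM camptothecin for at least 48 h at 37 C; viability read as ATP content by CellTiter-Glo luminescence.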
DT40 TDP1 no CPT – qHTS for Inhibitors of human tyrosyl-DNA phosphodiesterase 1 (TDP1): qHTS in cells in absence of CPT. DT40 Tdp1-/- hTDP1 cells, no CPT, ATP luminescence, 48 h. Potency, µM (doses to about 46.2 µM), actives largely listed as inhibitors. 420,000 compounds, 15% hits. AID 686978, 2013; also: nearly all actives have a fitted effect of over 55% in size
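Growth kinetics read by CellTiter-Glo luminescence after ≥48 hr at 37 °C. Cells: DT40 Tdp1-/- stably carrying human TDP1, 400 per well, compound exposure in the absence of CPT (DMSO vehicle).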
Hits are given with their value; - = inactive; ? = inconclusive; . = not tested or not shown; [ ] = dose if it differs, or a comment. Unless noted, calls follow the shape of the dose curve; as a rule, active = well fitted curve in the direction sought with a large enough effect; inconclusive = small, poorly fitted or top-dose-only effect, or another doubt; inactive = no such curve, though single readings can be large; an effect the other way counts as inactive or inconclusive.

SMILES	TDP1 inh	ClpP mod	DT40 TDP1 CPT	DT40 TDP1 no CPT
CN(C)C(CNC(=O)C1CCN(S(=O)(=O)c2ccccc2C(F)(F)F)CC1)Cc1ccccc1 (stereo not drawn)	-	-	?	?
COc1ccc(COc2cc(-c3cccc(OC)c3)nc3ccc(NC(=O)c4ccc(OC)cc4)cc23)cc1	-	-	2.6µM	3.3µM
COc1ccc(CC(=O)Nc2ccc(-c3cn4ccccc4n3)cc2)cc1	-	28µM	13µM	?
CC(C)C[C@@H](CN1CCCC1CN1C(=S)NC[C@@H]1Cc1ccccc1)N1C[C@H](Cc2ccccc2)N(CC2CCCCC2)C1=S (stereo partly drawn)	.	-	?	?
COc1ccc(-c2nc(C#N)c(N3CCC(C)CC3)o2)cc1	.	.	?	13µM
CCc1nn2c(=O)cc(COC(=O)C(c3ccccc3)c3ccccc3)nc2s1	-	-	-	-
CC(C)c1nc(CNC(=O)CC2C(=O)NCCN2Cc2ccccc2)cs1 (stereo not drawn)	.	-	-	-
CCN(CC)CCCN(C(=O)c1cccc(C)c1)c1nc(-c2ccc(OC)cc2)cs1	.	-	-	7.31µM
CCOc1cc(CO)cc(Br)c1OCC(N)=O	-	-	-	-
O=C(N/N=C/c1cccc(O)c1)c1cc(-c2ccc3c(c2)OCO3)n[nH]1	-	-	21µM	21µM
O=C(COc1coc(CN2CCCc3ccccc32)cc1=O)Nc1ccccc1	-	-	?	5.8µM
O=Cc1c(Cl)nc2ccccn2c1=O	.	.	18µM	16µM
CCC(Oc1ccccc1)C(=O)Nc1ccc(-c2nnc(-c3ccco3)o2)cc1 (stereo not drawn)	-	-	?	?
COc1cc(OC)c(OC)cc1/C=C/c1cc(C(F)(F)F)[nH]c(=O)n1	-	.	-	-
COc1cccc(C(=O)Nc2ccc(-n3nncc3-c3ccccc3)cc2)c1OC	-	-	-	-
C[C@H]1CN([C@@H](C)CO)C(=O)c2cc(Br)cnc2O[C@H]1CN(C)S(=O)(=O)c1ccccc1F	.	-	-	?
O=C(O)c1cnn2c1NC(c1ccc(F)cc1)CC2C(F)(F)F (stereo not drawn)	-	-	-	-
O=c1[nH]cc(CN2CCOCC2)c(=O)[nH]1	.	.	-	-
Cc1ccc(NS(=O)(=O)c2ccc3c(c2)NC(=O)C(C)C(=O)N3)cc1F (stereo not drawn)	-	-	-	?
Cc1cc(NC(=O)CSc2nc(-c3ccco3)cc(C(F)(F)F)n2)no1	-	25.1µM	0.581µM	0.731µM
COc1cccc(C(=O)NCC(c2ccc(N(C)C)cc2)N2CCc3ccccc32)c1OC (stereo not drawn)	-	-	15µM	15µM
CC(/C=N\NC(=O)Cn1c(C)nc2ccccc21)=C\c1ccccc1	-	?	8.2µM	8.2µM
Cc1nn(C)c(Oc2cccc(C(F)(F)F)c2)c1C#N	-	.	-	-
Cc1cccn2c(=O)c3cc(C(=O)NCCCOC(C)C)sc3nc12	.	.	?	20.6µM
CCn1cc(Cl)c(C(=O)Nc2c(C)nn(Cc3c(F)c(F)c(F)c(F)c3F)c2C)n1	-	-	15µM	?
SMILES	TDP1 inh	ClpP mod	DT40 TDP1 CPT	DT40 TDP1 no CPT
C=C/C1=C/Cc2ccccc2C(C[N+](=O)[O-])C(C(=O)OC)(C(=O)OC)C1 (stereo not drawn)	-[21 µM]	.	.	.
Cc1c(C(=O)OC2CCCC2)[nH]c2c1C(=O)CC(c1ccc(C(C)(C)C)cc1)C2 (stereo not drawn)	-	-	18µM	?
COc1ccc(Nc2ncnc3onc(C)c23)cc1Cl	-	-	-	?
COc1ccc(CNC(=O)C2CCN(C(=O)N3CC(C)Oc4ccc(C)cc43)CC2)cc1 (stereo not drawn)	-	-	?	?
Cn1c(=O)c2c(nc(NCC3CCCO3)n2Cc2ccccc2)n(C)c1=O (stereo not drawn)	-	28µM	?	?
Cc1cccc(C)c1OCC(=O)Nc1cccc(-c2nnc(-c3ccccc3)o2)c1	-	-	18.4µM	16.4µM
Cc1ccccc1C(=O)Nc1cc2c(cc1N1CCOCC1)n(C)c(=O)n2C	-[12.3 µM]	-	?	?
O=C1C2C(C(=O)N1/N=C/c1ccc([N+](=O)[O-])o1)C1C=CC2C12CC2 (stereo not drawn)	-	-	16µM	23µM
COCCOC(=O)C1=C(C)NC2=C(C(=O)CC(C)(C)C2)C1c1cccnc1 (stereo not drawn)	-	28µM	-	-
COc1cc(/C=C/C(=O)c2ccc3c(c2)OCCO3)cc(Br)c1OCC(=O)N(C)C	-	.	8.2µM	7.31µM
Cc1ccc(NC(=O)c2c(Cl)n(C)c3ccccc23)cc1	-	-	?	?
Cc1nn(-c2ccccc2)c(C)c1NC(=O)COc1ccc(C#N)cc1	-	-	?	12µM
Fc1ccc(/C=C/c2ccc3ccccc3n2)cc1	.	-	2.8µM	2.8µM
CC(NC(=O)Nc1nnc(C(F)(F)F)s1)(C(F)(F)F)C(F)(F)F	-	-	4.1µM	5.2µM
COc1ccccc1N1CCN(C(=O)c2cn(C)c3ccc(S(=O)(=O)N(C)C4CCCCC4)cc3c2=O)CC1	-	-	-	?
Cc1c(C(=O)NCCN(C)C)oc2c1-c1nn(Cc3cccc(Cl)c3)cc1CC2	-	?	?	?
CCCn1c2ccccc2c2cnn(CC(=O)NC3CCCCC3C)c(=O)c21 (stereo not drawn)	-	-	?	18µM
CCOC(=O)NC(=O)C(/C=N/c1sccc1C(=O)OC)=C(\C)O	-	.	?	-
COc1ccccc1N1CCN(C(=O)CSc2nc(-c3ccco3)cc(C(F)(F)F)n2)CC1	-	-	?	23.1µM
COC(=O)C1Cc2c([nH]c3ccccc23)CN1 (stereo not drawn)	-	32µM	-	?
COc1ccc(-c2nc(S(=O)(=O)c3ccc(Cl)cc3)c(NCc3ccccc3)o2)cc1	.	-	16µM	?
CCOC(=O)CCN(c1ccccc1)S(=O)(=O)c1cc(-c2cc(C)no2)ccc1C	-	-	?	?
CCn1c(CNC(=O)c2ccc(OC)cc2)nnc1SCC(=O)Nc1ccc(C)cc1	-	-	-	-
OCCN(CCO)c1nc(-c2ccccc2)nc2c1oc1ccccc12	-	-	16µM	?
CCCOc1ccc(-c2nc(C#N)c(N3CCN(C)CC3)o2)cc1	-	32µM	?	?
SMILES	TDP1 inh	ClpP mod	DT40 TDP1 CPT	DT40 TDP1 no CPT
O=C(CN1C(=O)c2ccccc2S1(=O)=O)Nc1cccc(S(=O)(=O)N2CCOCC2)c1	-	-	-	-
CCOc1ccc(C(=O)NC(C(=O)N2CCC2)C(C)C)cc1 (stereo not drawn)	-	28.2µM	-	-
CC(=O)NC12CC3CC(C1)CC(C(=O)N1CCN(c4ncccn4)CC1)(C3)C2	.	-	-	-
COc1ccc(CC(=O)NCCc2csc(-c3cccc(C)c3)n2)cc1	-	-	?	?
COC(=O)[C@@]12C[C@@H](CC(=O)NCCC(C)C)C(=O)N(Cc3ccc4c(c3)OCO4)C1=CCC(C)(C)C2	.	-	?	18µM
CNCCC=C1c2ccccc2C=Cc2ccccc21	-[21 µM]	-	16µM	13µM
CCC(=O)Nc1cccc(-c2nnc(-c3ccccc3)o2)c1	.	.	21µM	21µM
CCOC(=O)c1ccc(OCCOc2cccc(C)c2)cc1	50µM	-	-	-
Cc1ccc(CNc2ncnc3onc(-c4ccc(F)cc4)c23)cc1	-	-	?	?

Source: PubChem
